Source: PubChem BioAssay
LGR2 inh = inhibitors of bursicon-induced Drosophila LGR2 receptor cAMP signaling; HEK293 LGR2, CRE-luciferase, bursicon-stimulated, 4 h; inhibition, % at 9.99 µM; hit rate 0.35% among 380,000; AID 720647;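 active = drop in luminescence signal, shown as inhibition above about 50% in the replicate tests, limit read from the data, passing the limit was not always enough; inconclusive = probably only some replicates passing the limit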;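 also: agonist challenge used bursicon conditioned medium at about half maximal strength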
EWS-Fli block = EWS/Fli transcriptional activity inhibition; AID 651661; inhibition, % at 12.6 µM; hit rate 0.67% among 350,000; A673 NR0B1-luciferase reporter, viability-normalised;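 active = mean inhibition of at least 50% after viability correction, with every replicate also passing that limit; inconclusive = mean reaches 50% but only one of two replicates passes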;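 also: firefly luciferase signal divided by Alamar Blue viability fluorescence both relative to DMSO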
PGC1a acetyl inh = modulators of PGC1a acetylation; U2OS PGC1a acetylation, AlphaScreen anti-acetyl-lysine; with virally co-expressed GCN5 acetyltransferase; hit rate 0.17% among 350,000; AID 651687; inhibition, % at 15.6 µM;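 active = every replicate shows inhibition of at least 40%; inconclusive = mean inhibition at least 40% but some replicate below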;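 also: 0% = neutral control wells and 100% = positive control wells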
TRPM1 prom inh = inhibitors of MITF-driven TRPM1 promoter in melanoma cells; inhibition, % at 12.5 µM; AID 488899; SK-MEL-5 TRPM1 promoter luciferase, 24 h; hit rate 0.83% among 330,000;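 active = mean inhibition across replicates of 60% or more, whatever share of single replicates reaches that level; inconclusive = some that reach 60%, reason not given; inactive = mean inhibition across replicates below 60%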
LMP1 NFkB inh = inhibitors of Epstein-Barr LMP1-induced NF-kappaB reporter; LMP1-induced NF-kappaB luciferase reporter cells, luminescence; inhibition, % at 12.5 µM; hit rate 0.69% among 350,000; in the data active = inhibition above about 41%; inconclusive = no clear call, values can overlap the other calls;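 also: 0% = neutral control wells and 100% = reference inhibitor control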
PAX8 reporter = lowers PAX8-driven luciferase in RMG-I cells | RMG-I TPO-luciferase reporter, SteadyGlo, 24 h | inhibition, % at 12.6 µM | hit rate 1.2% among 360,000 | AID 652154;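 active = mean replicate inhibition at least 60% with every replicate also reaching 60%; inconclusive = only one of the two criteria is met; inactive = mean below 60% and not all replicates reaching 60%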;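 also: luciferase light reporting Pax8 driven TPO promoter activity; plate controls were median of neutral control wells for no effect and mitoxantrone controls for full effect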
COX5a expr inh = inhibitors of PGC-1a target COX5a expression in C2C12 myotubes; shares compounds with PGC1a acetyl inh; C2C12 myotubes PGC-1a adenovirus, COX5a qPCR; maximal activity, %; 45 tested, under 10 active; AID 743461;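 active = fitted dose curve reaching 40% activity at or below the highest valid dose tested; inconclusive = flat fit between 30% and 70%, or an unusable fit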
AID743468 = change in PGC-1a target gene PDK4 expression, dose response, C2C12 myotubes, RT-qPCR, cherry-pick; 45 tested, under 10 active; AID 743468; shares compounds with PGC1a acetyl inh; PDK4 expression increase, % at 19.5 µM; PGC-1a adenovirus, PDK4 mRNA qPCR;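 active = fitted curve reaching a 40% PDK4 expression rise at or below the top valid tested dose; inconclusive = no clear call, values can overlap the other calls; inactive = the rest, including shifts the wrong way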
* marks the source's active call; other numbers are inactive results; ? = inconclusive; · = no result shown; [ ] = dose if it differs, or a comment. Compounds with a hit are over-represented: about 2.2% of the library has one in this group of screens.

SMILES | LGR2 inh | EWS-Fli block | PGC1a acetyl inh | TRPM1 prom inh | LMP1 NFkB inh | PAX8 reporter | COX5a expr inh | AID743468
O=C(Nc1cccc(F)c1)N1CC(=O)N2[C@@H](CO)[C@@H](c3ccc(C#Cc4cccnc4)cc3)[C@@H]2C1 | 20 | · | ? | · | · | · | -25 | 49*
COc1ccc(NC(=O)Nc2ccc3c(c2)C(=O)N([C@@H](C)CO)C[C@H](C)[C@@H](CN(C)S(=O)(=O)c2ccc(F)cc2)OCCCC[C@@H](C)O3)cc1 | -7 | -8 | 1 | · | · | 14 | · | ·
CO[C@H](CN(C)S(=O)(=O)c1ccc(Cl)cc1)[C@H](C)CN([C@H](C)CO)S(=O)(=O)c1cccc(Cl)c1 | 7 | 1 | -52 | · | · | 3 | · | ·
Cc1ccc(NC(=O)Nc2nnc(-c3ccccc3)o2)cc1 | -41 | -38 | · | -46 | -12 | -83 | · | ·
CCOC(=O)c1c2c(n(C)c1C)C(=O)C(=O)c1ccc(Br)cc1-2 | · | · | -83 | 87* | 77* | · | -37 | -31[6.8 µM]
CCCN(CC)c1ncnc2[nH]ncc12 | 17 | -8 | ? | -17 | 43* | -41 | 15 | 62*
Cc1csc(SCC(=O)NCc2ccccc2)n1 | 5 | 4 | 5 | 0 | -2 | 14 | · | ·
Cc1ccc(-c2nc(NC(=O)c3nn(C)cc3[N+](=O)[O-])sc2C)cc1 | 44 | 58* | 96* | 85* | -15 | · | -25 | 4[6.8 µM]
Cn1nnnc1SCC(=O)NCc1cccc(C(=O)O)c1 | · | · | ? | -9 | 1 | -2 | -26 | -6
